PTAP TSG101 blk – qHTS Assay for Iinhibitors of HIV-1 Budding by Blocking the Interaction of PTAP/TSG101; AID 493005, 2010; 340,000 tested, under 10 active; Potency, µM (doses to about 115 µM), for the others: at the highest dose activity change, negative = inhibition, hits mostly inhibitors; Fluorescence polarization, FITC-PTAP peptide / Tsg101 binding; Tumor susceptibility gene 101 protein (Homo sapiens), Q99816; active = well fitted inhibition curve with a large enough effect in the main read-out, with a control signal flat, not every such curve was filed as active; inconclusive = small, poorly fitted or top-dose-only effect, or effect the other way, or a change in a side signal; inactive = no such curve, though single readings can be large or run the other way; also: % of control where 0% means no effect
Target sequence (Q99816 whole entry, looked up): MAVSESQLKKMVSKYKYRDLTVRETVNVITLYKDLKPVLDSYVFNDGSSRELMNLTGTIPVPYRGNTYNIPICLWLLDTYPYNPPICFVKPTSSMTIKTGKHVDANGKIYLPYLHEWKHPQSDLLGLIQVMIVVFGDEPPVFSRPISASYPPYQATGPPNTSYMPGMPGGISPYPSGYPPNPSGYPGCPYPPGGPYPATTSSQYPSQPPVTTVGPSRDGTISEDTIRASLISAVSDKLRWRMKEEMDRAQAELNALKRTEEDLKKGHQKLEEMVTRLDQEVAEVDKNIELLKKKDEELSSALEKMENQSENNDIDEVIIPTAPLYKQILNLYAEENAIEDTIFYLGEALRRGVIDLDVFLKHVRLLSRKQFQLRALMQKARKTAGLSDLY
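Steps: Tsg101 binding domain dispensed (10 uM final), compounds pinned in DMSO, FITC-labeled PTAP-motif peptide added (50 nM final); after 20 min binding at room temperature, polarization measured.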
aSyn yeast inh – qHTS of alpha-syn Inhibitors. Yeast expressing alpha-synuclein, growth rescue, BacTiter-Glo, 24 h. Potency, µM (highest dose often 46.1 µM), without a hit: at the top dose growth rescue (activation), hits mostly activators. AID 652106, 2013. actives 0.14% (n = 370,000); also: % of control where 0% means no effect; nearly all actives have a fitted effect of over 65% in size
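Rescue of yeast growth: cells expressing toxic alpha-synuclein, induced in galactose at OD600 0.02, incubated with compound 24 h at 30 C. ATP luminescence quantified growth; inhibitors of toxicity appear as activators.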
FUS suppressor – qHTS for Suppressors of FUS Proteinopathy: Primary screen using FUS-linked yeast assay; actives 0.24% (n = 390,000); AID 1347120, 2019; Potency, µM (highest dose often 76.6 µM), usual class: activators; S. cerevisiae FUS-expressing, growth rescue, OD600, 24 h;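 also: plate controls were DMSO vehicle for no effect and reference control for full effect; nearly all actives have a fitted effect of over 55% in size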
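S. cerevisiae expressing FUS from galactose induction served as the toxicity model. Growth after 24hr at 30C, read as absorbance at 600 nm, indicates suppression of toxicity; compounds dosed at several concentrations.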
Abeta rescue – qHTS for compounds that reverse cellular toxicity of Amyloid beta (A-beta) peptide in yeast: Primary Screen. actives 0.063% (n = 410,000). yeast expressing A-beta42, growth rescue, OD600, 48 h; response scale: 0% DMSO, 100% iron-clioquinol control. Potency, µM (doses to about 46.1 µM), most hits filed as activators; also: nearly all actives have a fitted effect of over 55% in size
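Yeast growth medium received pinned compounds, then yeast cells expressing toxic A-beta were added; plates incubated at 30 C for 48 hr. Growth read as absorbance at 600 nm, normalized to DMSO and equimolar FeCl3 plus clioquinol controls.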
TDP43 rescue – qHTS of TDP-43 Inhibitors | TDP-43 expressing yeast growth rescue, BacTiter-Glo, 24 h | Potency, µM (series often up to 46.1 µM), for the others: at the highest dose growth rescue (activation), usual class: activators | actives 1.8% (n = 410,000) | AID 652104, 2013; also: % of control where 0% means no effect; nearly all actives have a fitted effect of over 50% in size
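Readout is BacTiter-Glo luminescence of cell growth, so inhibitors register as activators. TDP-43-expressing yeast at OD600=0.02 in galactose medium, after raffinose pregrowth to mid-log, were incubated with compound for 24 hr at 30 deg C.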
Numbers without * were called inactive; i = inactive; ? = inconclusive; nt = no result shown; ! = a repeat was not active. Shown are actives, neighbours in structure and some others; about 2.1% of the full set was active somewhere. Unless noted, calls follow the shape of the dose curve; as a rule, active = well fitted curve in the direction sought with a large enough effect; inconclusive = small, poorly fitted or top-dose-only effect, or another doubt; inactive = no such curve, though single readings can be large; an effect the other way counts as inactive or inconclusive. Potency is read from the fitted curve at half-maximal effect.

SMILES | PTAP TSG101 blk | aSyn yeast inh | FUS suppressor | Abeta rescue | TDP43 rescue
COc1cc(NC(=O)CSc2ccc(-c3sc(C)nc3C)nn2)cc(OC)c1 | nt | nt | ? | i | 12.2%
CCCCc1ccc(NC(=O)C(C)CC)cc1 (configuration not stated) | -3.1% | -12.8% | i | i | 11.2µM*
N#C/C(=C\c1ccc(OC(F)F)cc1)C(=O)N1CCCCC1 | -0.1% | 12.6µM* | i | i | ?
Cc1cc(Nc2ccc(C(C)C)cc2)n2ncnc2n1 | -0.2% | 20.5% | i | i | 11.2µM*
CN1C(=O)C2(SCC(=O)N2c2ccc(F)cc2)c2ccccc21 (configuration not stated) | nt | 2.5% | i | i | 23.5%
O=C(C1CC(=O)N(C2CCCCC2)C1)N1CCN(c2cccc(C(F)(F)F)c2)CC1 (configuration not stated) | -6.6% | 0.6% | i | i | 7.2%
CC(Nc1cc(N2CCN(C(=O)C(C)(C)C)CC2)ccc1[N+](=O)[O-])c1ccccc1 (configuration not stated) | -3.0% | 0.1% | ? | i | 20µM*
CC1CCC(NC(=O)CN2C(=O)NC(C)(C)C2=O)CC1 (configuration not stated) | -0.5% | -6.2% | i | i | 6.4%
O=C(Nc1c(Cl)cccc1Cl)c1cc(-c2cccc(O)c2)on1 | nt | nt | i | i | 15.8µM*
COc1cc(OC)c(C2SCCCS2)cc1OC | -0.9% | -0.2% | nt | i | 35.5µM*
COc1ccc([C@@H]2CC(=O)c3c(O)cc(O)cc3O2)cc1O | -0.6% | 0.2% | i | i | 0.0%
COc1ccc([C@H]2CC(=O)C=C(c3cccc(Cl)c3O)C2)cc1OC | nt | 4.9% | i | i | 17.8µM*
O=c1c2sc3ccccc3c2n(Cc2cccc(Cl)c2)c(=O)n1Cc1ccccc1 | nt | nt | i | i | -2.3%
Cc1ccc(-c2ccc(=O)[nH]n2)cc1 | -0.3% | 0.5% | i | i | ?
CCOc1ccccc1Nc1nc(-c2cccnc2)cs1 | -0.3% | -11.6% | i | i | 11.2µM*
Cc1ccccc1C(=O)Nc1nnc(SCc2cc(=O)n3ccccc3n2)s1 | nt | nt | i | i | 0.0%
CCOc1ccc(CNC(=O)c2ccc3nc(C(C)C)oc3c2)cc1 | nt | nt | i | i | 2.5%
CCOC(=O)c1cc(-c2ccc(C)cc2)n(CCC(=O)Nc2nc3c(C)cccc3s2)c1C | nt | nt | i | i | 15.8%
O=C(COC(=O)Cc1c[nH]c2ccccc12)Nc1cc(S(=O)(=O)N2CCOCC2)ccc1Cl | -1.7% | 1.2% | 35.5µM* | i | 10.4%
Cc1ccc(/C=C/C(=O)O)cc1S(=O)(=O)N1CCc2ccccc21 | -2.0% | 9.6% | i | i | 7.94µM*
Cc1c(C(=O)NCCO)sc2nc3n(c(=O)c12)CCC3 | 2.0% | -6.0% | i | i | -21.9%
S=C(Nc1ccc(I)cc1)OC1CCC12CCC(c1ccccc1)CC2 (configuration not stated) | nt | nt | i | nt | nt
CN(c1ccc(Cl)cc1)c1cc2c(c3c1ccn3C)C1CCC2O1 (configuration not stated) | nt | -0.6% | ? | ? | ?
CCn1c(SCc2nc(-c3ccccc3)no2)nnc1-c1ccco1 | -7.2% | 1.6% | i | i | 17.8µM*
CC(C)(C)n1nc2c(c1NC(=O)c1ccc(S(=O)(=O)N3CCCC3)cc1)CSC2 | -3.8% | 2.5% | 15.8µM* | i | 0.0%
SMILES | PTAP TSG101 blk | aSyn yeast inh | FUS suppressor | Abeta rescue | TDP43 rescue
Cc1cccc(N2CCN(C(=O)C3CCN(c4ncnc5c4nc4n5CCCCC4)CC3)CC2)c1C | -7.5% | 10.4% | 31.6µM*! | i | ?
CC(C)(C)c1cc(NCc2ccccn2)n2ncc(-c3ccc(Cl)cc3)c2n1 | -5.1% | 12.1% | i | i | 22.4µM*
CC(C)Cc1ccc(S(=O)(=O)N2CCC(c3ccncc3)CC2)cc1 | nt | nt | i | i | -7.5%
CCOC(=O)c1cnc(-n2[nH]c(C)cc2=O)[nH]c1=O | -2.1% | 2.9% | i | i | 1.0%
O=C1Cc2ccccc2C(=O)N1Cc1cccc(Cl)c1 | -0.6% | 0.4% | i | i | 12.6µM*
O=C(NCc1c(O)ccc2ccccc12)c1ccccc1 | -1.1% | 7.3% | i | ? | 20µM*
O=C(COC(=O)Cc1ccc(Br)cc1)Nc1ccc(Cl)cn1 | 1.4% | -15.3% | i | ? | 11.2µM*
COc1ccc(/C=N/NC(=O)c2ccn[nH]2)cc1COc1ccc(Cl)cc1 | -6.4% | 12.1% | i | i | 17.8µM*
O=C(Nc1ccccc1)Nc1cccc2cccnc12 | -0.8% | -8.7% | i | i | 7.08µM*
COc1cccc(/C=N/Nc2nccnc2Cl)c1O | -12.9% | -19.8% | i | ? | ?
COCc1cccc(-c2csc(C(O)c3cccc(OC)c3)n2)c1 (configuration not stated) | nt | 19.9% | i | i | ?
CCOc1ccc(-c2noc(CCC(=O)O)n2)cc1 | -1.5% | 0.2% | i | i | 31.6µM*
CC(=O)c1c(C)[nH]c(C(=O)/C(C#N)=C/c2cccc(C)c2)c1C | -3.9% | -7.6% | i | i | 7.9%
COc1cc2nc(N3CCOCC3)nc(NC3CCN(C)CC3)c2cc1OC | nt | 0.6% | nt | nt | nt
CC(C)c1ccc2oc(-c3cc(NC(=O)c4cccnc4)ccc3Cl)nc2c1 | nt | nt | i | i | 15.8µM*
C=CCN(c1ccccc1)S(=O)(=O)c1cccc(C(=O)Nc2ccc(N3CCOCC3)cc2)c1 | -3.4% | 0.9% | i | i | 14.1µM*
CCC(C)(C)n1nnnc1C(c1cc2cc(C)cc(C)c2[nH]c1=O)N1CCCC1 (configuration not stated) | 4.2% | -3.0% | 25.1µM* | i | -15.8%
O=C(Cn1c(=O)c2cccn2c2ccc(F)cc21)NCc1cccc(Cl)c1 | nt | nt | i | i | 3.1%
CCCCc1ccc(NC(=S)N2CCCC2)cc1 | -4.2% | -18.1% | i | 11.2µM* | 20.9%
c1c[nH]c(CN2CCN(Cc3ncc[nH]3)CC2)n1 | -3.0% | 10.9% | nt | i | 3.98µM*
Cc1ccc(Cn2c(C)c(C(=O)NCc3ccc4c(c3)OCO4)sc2=O)cc1 | nt | -1.9% | i | ? | 25.1µM*
COc1cc(OC)cc(-c2c(-c3cccs3)c3cc(-c4ccc(CN5CCOCC5)cc4)ccc3n2C)c1 | -3.5% | -13.7% | ? | i | 22.4µM*

Source: PubChem
